Screening results: PubChem, National Center for Advancing Translational Sciences (NCATS)
Hits are enriched below; roughly 10% of the tested compounds scored in any of these assays.
RORgamma inh: ROR gamma (mouse) transcription inhibition. P51450. Drosophila S2 Gal4-RORgamma UAS-luciferase reporter, 20 h. Potency, µM (top dose mostly 53.6 µM), without a hit: at the highest dose activity change, negative = inhibition, usual class: inhibitors. 310,000 compounds, 5.4% hits; further: on the % scale 0 is the no-effect control and ±100 the full control effect; nearly all actives have a fitted effect of over 60% in size
Target sequence (P51450 whole entry, looked up, the tested form may be a part): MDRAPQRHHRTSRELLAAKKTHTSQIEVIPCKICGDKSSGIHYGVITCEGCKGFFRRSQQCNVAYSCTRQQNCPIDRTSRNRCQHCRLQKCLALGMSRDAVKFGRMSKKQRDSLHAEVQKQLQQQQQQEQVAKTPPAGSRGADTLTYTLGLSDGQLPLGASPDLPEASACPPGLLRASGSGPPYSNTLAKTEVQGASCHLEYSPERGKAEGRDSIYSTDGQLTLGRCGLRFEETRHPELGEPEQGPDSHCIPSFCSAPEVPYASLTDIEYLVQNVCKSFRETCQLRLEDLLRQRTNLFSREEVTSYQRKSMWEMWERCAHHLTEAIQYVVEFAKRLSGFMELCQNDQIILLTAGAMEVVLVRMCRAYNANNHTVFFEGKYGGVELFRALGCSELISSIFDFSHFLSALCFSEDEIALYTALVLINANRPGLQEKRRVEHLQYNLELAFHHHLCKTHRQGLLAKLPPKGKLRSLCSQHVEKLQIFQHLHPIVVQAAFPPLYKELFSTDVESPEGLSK
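Using a luciferase readout, inhibitors were identified by reduced reporter activity in Drosophila cells coexpressing a copper-inducible Gal4–ROR gamma fusion and UAS-driven Photinus luciferase, incubated 20 hr after 700 uM copper sulfate.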
SW480 rerep: inducers of DNA re-replication in SW480 colon cancer cells | SW480 DNA re-replication, Hoechst DNA content imaging, 48 h | 340,000 compounds, 1.8% hits | Potency, µM (doses to about 46.1 µM), for inactives: at the top dose re-replication activation, usual class: activators; further: % of control where 0% means no effect; nearly all actives have a fitted effect of over 55% in size
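Image-based DNA-content assay: after two days of treatment, nuclei were labelled with the DNA dye Hoechst and imaged, and hits were compounds raising the count of nuclei showing high fluorescence intensity.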
Gal4-VP16 FLuc: Gal4-VP16 reporter inhibition counter-screen | Drosophila S2 Gal4-VP16 UAS-luciferase, luminescence, 20 h | Potency, µM (highest dose often 53.6 µM), inactives show at the highest dose activity, negative = inhibition, actives largely listed as inhibitors | 310,000 compounds, 3.5% hits | AID 2546;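 further: Gal4-VP16 expression switched on by copper sulfate through the metallothionein promoter; on the % scale 0 is the no-effect control and ±100 the full control effect; nearly all actives have a fitted effect of over 50% in size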
KB-3-1 cytotox: KB-3-1 parental cell cytotoxicity; KB-3-1 viability, CellTiter-Glo ATP luminescence, 72 h; 400,000 compounds, 1.4% hits; AID 1347075; Potency, µM (titrated, usually from 46.1 µM), most hits filed as cytotoxic; further: on the % scale 0 is the no-effect control and ±100 the full control effect; nearly all actives have a fitted effect of over 60% in size
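Parental KB-3-1 adenocarcinoma cells in phenol-red-free DMEM with 10% FBS were pin-treated with compounds at several concentrations, incubated 72 h at 37 °C, and viability read by CellTiter-Glo luminescence; concentration-effect curves were fitted after normalization.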
KB-V1 cytotox: KB-V1 MDR subline cytotoxicity; KB-V1 MDR cells viability, CellTiter-Glo, 72 h; Potency, µM (titrated, usually from 46.1 µM), actives largely listed as cytotoxic; 400,000 compounds, 3.4% hits; AID 1347076; further: on the % scale 0 is the no-effect control and ±100 the full control effect; nearly all actives have a fitted effect of over 60% in size
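KB-V1 cells (P-gp-expressing MDR subline of KB-3-1) in phenol-red-free DMEM with 10% FBS were exposed to library compounds over a concentration series for 72 h at 37 degrees C. Viability read by CellTiter-Glo luminescence; concentration-effect curves fitted after normalization.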
MCF10A rerep: induces DNA re-replication in MCF 10a normal breast cells. MCF 10A DNA re-replication, Hoechst nuclear intensity, 48 h. Potency, µM (titrated, usually from 46.1 µM), inactives show at the highest dose activity, positive = re-replication, most hits filed as activators. 350,000 compounds, 2.9% hits. AID 624296; further: % of control where 0% means no effect; nearly all actives have a fitted effect of over 50% in size
* hit, by the source's call; i = inactive; ? = inconclusive; . = no result given; ! = not active in a repeat; [ ] = dose if it differs, or a comment. The call rests on the fitted dose curve; in most records, active means well fitted curve in the direction sought with a large enough effect; inconclusive means small, poorly fitted or top-dose-only effect, or another doubt; inactive means no such curve, though single readings can be large; an effect the other way counts as inactive or inconclusive. Potency means the concentration at half of the fitted maximal effect.

SMILES	RORgamma inh	SW480 rerep	Gal4-VP16 FLuc	KB-3-1 cytotox	KB-V1 cytotox	MCF10A rerep
FC(F)(F)c1cc(-c2ccccc2)nc(N2CCOCC2)n1	0.79µM*	-1%[9.22 µM]	-2%	i	i	4%
CC(NC(=O)CN1C(=O)NC2(CCCCC2)C1=O)c1ccc(S(N)(=O)=O)cc1 (stereo unspecified)	.	6.5µM*	.	i	i	?
COc1ccc(-n2c(-c3ccc(Br)cc3)c[n+]3c2SC(C)C3)cc1 (stereo unspecified)	-12%	4%	-14%	5.8µM*	i	-1%
COc1ccc(NS(=O)(=O)c2ccc(N3CCOCC3)c(N)c2)cc1	.	-7%	.	?	18µM*	-1%
COC(=O)c1cc(C(=O)N2CCN(c3cccc(Cl)c3)CC2)cc([N+](=O)[O-])c1	-15%	0.73µM*	-2%	1µM*	?	?
CCOC(=O)c1csc(NC(=O)c2cc3ccccc3o2)n1	3.2µM*	4%	?	i	i	-4%
CC1=C(C)Cc2c(OC(=O)c3ccccc3)ccc(OC(=O)c3ccccc3)c2C1	-2%	.	-3%	.	.	.
CCC(C)NCCC(=O)Nc1ccc(Cl)c(S(=O)(=O)Nc2ccc(Cl)cc2)c1 (stereo unspecified)	?	26%	-6%	i	i	13µM*
CCCCN(C)CCNC(=O)C1CCCN(S(=O)(=O)c2ccc3c(c2)oc(=O)n3C)C1 (stereo unspecified)	.	.	.	i	i	.
COc1ccc2nc(N/C(N)=N/C(=S)Nc3cccc(C)c3)nc(C)c2c1	3.5µM*	15%	4.5µM*	?	i	26%
C/C(CC(=O)NC1CCCC1)=N\NC(=O)C1CCCCC1	16µM*	1%	-3%	i	i	-45%
Cc1cccc(NC(=O)CN2C(=O)CCc3ccccc32)c1C	.	.	.	i	i	.
CCCCn1c(O)c(N=NC(=O)c2ccncc2)c2cc(Br)ccc21	?	-52%	-1%	i	?	24%
Oc1ccc2ccccc2c1/C=C/c1ccc2c(Br)cc(Br)c(O)c2n1	.	18µM*	.	?	4.1µM*	8.2µM*
COc1ccc(CCn2c(=N)c(C(=O)NCCN3CCOCC3)cc3c(=O)n4ccccc4nc32)cc1OC	-33%	-8%	-7%	i	i	5%
c1cc(SC2CCCCC2)cc(-c2nc3cnccn3c2NC2CCCCC2)c1	.	3.3µM*	.	?	?	5.8µM*
CCCOc1ccc(C2CC(=O)Nc3c2c(=O)n(C)c(=O)n3C)cc1OC (stereo unspecified)	.	.	.	i	i	.
COc1ccccc1/C=C1\CCCC2=C1Nc1nnnn1C2c1ccccc1OC (stereo unspecified)	?	?	14µM*	?	8.2µM*	?
CC(=O)c1cc(-c2ccc(F)cc2)n(CCC(=O)Nc2nc3ccc(C)cc3s2)c1C	.	.	.	i	i	.
CCCCn1c(N)c(N(CC)C(=O)c2cc3c(s2)CCCCC3)c(=O)[nH]c1=O	.	1%	.	i	i	2%
O=C(CN1C(=O)COc2ccc(S(=O)(=O)NC3CCCC3)cc21)Nc1ccc(Cl)cc1	.	.	.	i	?	.
O=C(NCCCN1CCN(CCCNC(=O)c2ccccc2F)CC1)c1ccccc1F	10%	7.3µM*	12%	i	i	19%
Cc1ccc(C(=O)c2cnc3cc4c(cc3c2S(=O)(=O)c2ccccc2)OCCO4)cc1	?	?	-15%	?	16µM*	?
Cc1cccc(-n2ncc3c(NNC(=O)c4ccco4)ncnc32)c1	7.1µM*	?	7.9µM*	i	i	6%
Clc1ccc(COn2nnc3ccccc32)c(Cl)c1	-20%	5%	27%	i	i	23µM*
COc1ccc(C(CNC(=O)c2cccc(S(=O)(=O)Nc3ccc(C)cc3)c2)N2CCOCC2)cc1 (stereo unspecified)	.	1%	.	?	?	12%
N/C(=N\c1nc2ccccc2o1)NC(=O)c1ccc(F)cc1	2.5µM*	23%	5.6µM*	i	i	9%
